High-throughput results from PubChem.
Cav32 inh – blocks human Cav3.2 T-type calcium channel | O95180 | Cav3.2-expressing cells, Fluo-4 calcium fluorescence FDSS; stronger effect = lower value | B-score at 10 µM | 100,000 tested, 4% active | AID 449739;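 active = single-dose well whose peak fluorescence ratio is a statistical outlier from its plate by either plate-standardised score or position-corrected B-score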
Mac1 fbg enh – CD11b/CD18-fibrinogen binding enhancement; P05107+P11215; K562 CD11b/CD18 adhesion to fibrinogen, ATPlite luminescence; activation, % at 10 µM; 93,000 tested, 0.07% active; AID 1499;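 active = 10 µM primary screen giving 50% or more activity, confirmed by 40% or more on retest at that dose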
Target sequence (P05107 whole entry, looked up, other chains not shown): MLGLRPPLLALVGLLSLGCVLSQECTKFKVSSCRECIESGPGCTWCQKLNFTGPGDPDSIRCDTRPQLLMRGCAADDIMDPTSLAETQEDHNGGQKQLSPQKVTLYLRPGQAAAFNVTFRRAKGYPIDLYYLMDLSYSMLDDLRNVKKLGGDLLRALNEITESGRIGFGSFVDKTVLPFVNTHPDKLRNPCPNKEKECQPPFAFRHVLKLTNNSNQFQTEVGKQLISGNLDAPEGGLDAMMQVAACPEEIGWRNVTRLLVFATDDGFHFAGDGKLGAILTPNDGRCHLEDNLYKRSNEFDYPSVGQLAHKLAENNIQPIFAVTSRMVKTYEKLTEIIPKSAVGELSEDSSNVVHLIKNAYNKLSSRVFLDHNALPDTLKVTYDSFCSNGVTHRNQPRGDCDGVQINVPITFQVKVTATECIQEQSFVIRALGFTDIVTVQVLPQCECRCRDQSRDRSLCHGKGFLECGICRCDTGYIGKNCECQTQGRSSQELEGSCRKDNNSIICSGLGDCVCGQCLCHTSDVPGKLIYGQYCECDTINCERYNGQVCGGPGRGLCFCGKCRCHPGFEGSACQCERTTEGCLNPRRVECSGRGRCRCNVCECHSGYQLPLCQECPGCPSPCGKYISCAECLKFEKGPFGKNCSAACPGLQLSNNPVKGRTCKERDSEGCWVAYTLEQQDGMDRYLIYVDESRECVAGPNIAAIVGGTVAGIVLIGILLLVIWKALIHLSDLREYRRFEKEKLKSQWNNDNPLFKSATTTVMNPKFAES
Ecoli WT expand – growth inhibitors of E. coli BW25113 wild type. OD600 absorbance. growth inhibition, % at 100 µM. 98,000 tested, 0.15% active;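 active = growth inhibition above about 50% at one test dose, limit read from the data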;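 also: growth measured after 20 h incubation at 37 °C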
CD11b adhes inh – blocks human CD11b/CD18 adhesion to fibrinogen | K562 CD11b/CD18 adhesion to fibrinogen, ATPlite luminescence; Mn2+ added to activate the integrin | inhibition, % at 10 µM | 93,000 tested, 0.54% active | AID 1497;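 active = primary inhibition of 50% or more at 10 µM, then 40% or more on retest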
* = called active by the depositor; · = no result shown. The full list was thinned out, with hits kept by preference.

SMILES	Cav32 inh	Mac1 fbg enh	Ecoli WT expand	CD11b adhes inh
COc1cc(/C=N/Nc2ccc(Cl)cc2)ccc1OC(=O)c1cccs1	·	0	·	-2
CC1(C)c2[nH]c3ccccc3c2C[C@@H]2C(=O)N(c3ccc(F)cc3F)C(=O)N21	0.054	·	·	·
Cc1nc2ccccc2c(=O)n1NC(=O)c1ccccc1Cl	0.47	·	-6	·
CCc1nnc(NC(=O)CSc2nnc(Cc3ccccc3)n2-c2ccccc2)s1	-4.5*	-1	-4	-4
Cc1nc(Nc2ccc(F)cc2)[nH]c(=O)c1CCC(C)C	-5.6*	·	-3	·
Cc1ccc(C)c(NC(=O)CSc2nnc(-c3ccccc3C)o2)c1	-5.5*	-2	-8	-13
Cc1ccc(/C=N/N2C(=O)c3ccccc3NC2c2ccc(C)cc2)cc1 (centres undefined)	·	-1	·	23
O=C(CN1CCN(S(=O)(=O)c2ccccc2)CC1)Nc1cccc(C(F)(F)F)c1	-7.7*	-2	-6	0
O=C(NC1CCN(C(=S)NCc2ccco2)CC1)NC12CC3CC(CC(C3)C1)C2	-3.8*	-4	-6	-1
Cc1ccc(N(CC(=O)NCc2ccco2)S(=O)(=O)c2ccccc2)cc1	1.2	4	9	11
CCN(CCNC(=O)CN1CCN(Cc2ccc(Cl)cc2)C1=O)c1ccccc1	-4*	2	2	12
COc1ccc(S(=O)(=O)Nc2ccc(F)c(F)c2)cc1Cl	-3.8	1	24	24
CC(CC(=O)Nc1ccc(Cl)c([N+](=O)[O-])c1)c1ccccc1 (centres undefined)	-8.7*	-7	10	-2
O=C(c1sc2ccccc2c1Cl)N(Cc1cccs1)C1CCS(=O)(=O)C1 (centres undefined)	-7.8*	3	-6	5
COc1cc(Cl)c(C)cc1NC(=O)CSc1nnc(-c2ccccn2)n1Cc1ccco1	-7.3*	4	-4	2
Cc1cccc(CSCCNC(=O)c2ccc(N(C)S(=O)(=O)c3ccccc3)cc2)c1	-3.9*	-5	-19	-11
CC(=O)N1CCN(c2cc(N3CCc4ccccc4C3)c(F)cc2[N+](=O)[O-])CC1	1	8	-20	-13
Cc1ccc(C(=O)NCCc2nc3ccccc3[nH]2)cc1[N+](=O)[O-]	·	1	·	7
O=C(CCCC(=O)OCC(Cl)=C(Cl)Cl)Nc1ccc(F)cc1	·	1	·	11
C=CCc1c(C)nc(SC)nc1Nc1ccc(C(=O)O)cc1	0.52	1	1	-10
C=CCN1C(=O)C(C)(C)Nc2ccccc21	0.42	-5	1	3
NC1C2CN(c3nc4c(cc3F)c(=O)c(C(=O)O)cn4-c3ccc(F)cc3F)CC12 (centres undefined)	-0.73	-5	97*	9
O=C(OCCN1CCN(c2ncc(C(F)(F)F)cc2Cl)CC1)c1ccc(Cl)cc1	-0.03	-10	-2	95
Cc1nn(Cc2ccc(Cl)c(Cl)c2)c(C)c1NC(=O)c1cc(CC(C)C)on1	-8.6*	2	0	12
O=C1N2c3ccccc3CCc3cccc(c32)C1(O)C(F)(F)F (centres undefined)	-5.6*	5	6	-20
SMILES	Cav32 inh	Mac1 fbg enh	Ecoli WT expand	CD11b adhes inh
COc1ccc(OC2C(=O)N(Cc3ccc4c(c3)OCO4)C2c2sccc2C)cc1 (centres undefined)	-2.5	-2	-20	17
CCCCCc1c(C)nc(Nc2nc(C)c3cc(OC)ccc3n2)[nH]c1=O	-3.8*	7	2	-6
COc1ccc([C@H]2C=C3CN(C(=O)OC(C)(C)C)S(=O)(=O)[C@H]3C[C@H]2OC(=O)c2cccs2)cc1	-1	·	·	·
CCn1cc(C(=O)NCc2ccco2)c(=O)c2cc(F)c(N3CCN(C(=O)c4ccco4)CC3)cc21	3	-3	90*	18
Clc1ccc(C2C3=C(Nc4ncnn42)c2ccccc2CC3)cc1 (centres undefined)	-0.66	-3	-2	-8
COC(=O)c1c(C)oc2ccc(N(C(=O)c3ccncc3)S(=O)(=O)c3ccccc3)cc12	-4.1*	·	0	·
Cc1snc(S(=O)(=O)/C(C#N)=N/Nc2ccc(C(F)(F)F)cc2)c1C#N	-6.4*	-1	12	20
COc1cccc(NC(=O)c2ccc(CN3CCN(c4ccccc4)CC3)cc2)c1	-5.4*	·	-5	·
CCC(=O)N1CCN(c2ccc(Cl)cc2NC(=O)Cc2ccccc2)CC1	-6*	11	-2	6
c1ccc(CSc2nnc(-c3cccs3)n2Cc2ccco2)cc1	-3.6	·	·	·
CCOC(=O)C1=C(CC)OC(N)=C(C#N)C1c1cccs1 (centres undefined)	0.3	-3	-8	-11
COc1ccccc1Oc1ccc(S(=O)(=O)NCc2ccccn2)cc1	0.44	-7	-5	68*
Cc1oc(-c2ccc(Cl)cc2)nc1CN1CCC(C(=O)NCc2ccco2)CC1	-2.9	-2	-5	3
O=C(c1ccc(Cl)cc1)C1C2C(=O)N(c3ccccc3)C(=O)C2C2CCCN21 (centres undefined)	-6.9*	20	0	-16
CCOC(=O)CSCC(=O)N1N=C(c2cccs2)CC1c1ccc(F)cc1 (centres undefined)	·	-1	·	18
Cc1ccc(NC(=O)CN2C(=O)S/C(=C\c3cccn3-c3cccc(C(=O)O)c3)C2=O)c(C)c1	-0.18	87*	-4	-17
O=S(=O)(c1ccc(Cl)cc1)N1CCCC1c1nc2ccccc2s1 (centres undefined)	-4.5*	·	-3	·
CO[C@H]1O[C@@H]2O[C@@]3(C)CC[C@H]4[C@H](C)CC[C@@H]([C@H]1C)[C@@]24OO3	-0.54	·	·	·
C=C1CCC(C)C(C)(CCC2=CCOC2=O)C/C=C\C=C/1C(=O)O (centres undefined)	-3.9*	·	·	·
Cc1cc(C)nc(-n2nc(C)c3c(=O)[nH]c(C(F)(F)F)nc32)n1	0.26	-2	-4	5
Cc1ccccc1-n1nnnc1SCc1csc(-c2ccccc2)n1	-4.5*	0	-13	4
COc1ccc(Cc2nnc(NC(=O)c3c(-c4ccccc4)noc3C)s2)cc1OC	·	0	-4	-1
O=c1c(-c2ccc(O)cc2)coc2cc(OC3OC(CO)C(O)C(O)C3O)ccc12 (centres undefined)	-0.096	·	·	·
COC(C/C=C/[C@@H](O)[C@H](C)OCc1ccccc1)OC	0.85	·	·	·
COc1ccc(CN(C(=O)CN2C(=O)C(C)Oc3ccccc32)C2CCCC2)c(OC)c1 (centres undefined)	-4.4*	3	-6	-16
SMILES	Cav32 inh	Mac1 fbg enh	Ecoli WT expand	CD11b adhes inh
Cc1cc(Br)ccc1NC(=S)Nc1cccc([N+](=O)[O-])c1	·	-10	·	99*
CCCCCCn1c(N2CCN(c3ccccc3)CC2)nc2c1c(=O)[nH]c(=O)n2C	-5.7*	·	4	·
c1ccc(-c2cn3nc(-c4ccccc4)c(-c4ccccc4)nc3n2)cc1	-5.3*	·	-18	·
COc1cccc(CNS(=O)(=O)c2cccc(S(=O)(=O)N3CCOCC3)c2)c1	0.67	-2	-4	0
Cc1cc(C)cc(NC(=O)C/C(N)=N/O)c1	-3.1	-2	-3	-1
N=c1c2c(-c3ccccc3)c(-c3ccccc3)oc2ncn1CCN1CCOCC1	0.52	-1	3	-5
Cn1c(=O)c2c(nc(NCc3cccnc3)n2Cc2ccc(Cl)cc2)n(C)c1=O	-7.2*	-2	1	-16
